PubChem BioAssay AID1159580 (chemical genetic matrix, 2015)
The campaign covered roughly 5,500 compounds. About 2,000 (36%) were called active. Another 18% or so got no clear call; they are omitted. Rule as the data show it: active = normalized growth mostly below about 0.91 (no sharp cut-off); inconclusive = no clear call, values can overlap the other calls; inactive = mostly above about 0.92. The list shows a part of the results.

Assay: chemical genetic growth profiling, strain panel (AID 1159580);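 also: tested at 20 µM; growth read once vehicle control cultures reached saturation at 30 °C; 1 = growth at the plate median or of vehicle wells; lower values mean less growth of the strain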
Conditions: growth OD

Measured: normalized growth

CCCCOc1ccc(CC(=O)NO)cc1
inactive: S. cerevisiae deletion strains, locus YJR043C, strain POL32, hits give low values 0.968 | S. cerevisiae deletion strains, locus YJR066W, strain TOR1, hits give low values 0.976 | S. cerevisiae deletion strains, locus YJR075W, strain HOC1, hits give low values 0.977 | S. cerevisiae deletion strains, locus YKL009W, strain mrt4, hits give low values 1.01 | S. cerevisiae deletion strains, locus YKL068W, hits give low values 0.999 | S. cerevisiae deletion strains, locus YKL085W, strain MDH1 (second series), hits give low values 0.998 | S. cerevisiae deletion strains, locus YKL085W, strain MDH1, hits give low values 0.998 | S. cerevisiae deletion strains, locus YKL160W, strain elf1, hits give low values 0.984 | S. cerevisiae deletion strains, locus YKL190W, strain CNB1, hits give low values 0.994 | S. cerevisiae deletion strains, locus YKR026C, strain gcn3, hits give low values 0.991 | S. cerevisiae deletion strains, locus YKR091W, strain srl3, hits give low values 0.996 | S. cerevisiae deletion strains, locus YLL001W, strain dnm1, hits give low values 0.986 | S. cerevisiae deletion strains, locus YLL026W, hits give low values 0.981 | S. cerevisiae deletion strains, locus YLL041C, strain sdh2, hits give low values 0.985 | S. cerevisiae deletion strains, locus YLR027C, strain aat2, hits give low values 0.97 | S. cerevisiae deletion strains, locus YLR039C, strain RIC1, hits give low values 0.731 | S. cerevisiae deletion strains, locus YLR058C, strain SHM2, hits give low values 1 | S. cerevisiae deletion strains, locus YLR102C, strain apc9, hits give low values 1.01 | S. cerevisiae deletion strains, locus YLR113W, strain HOG1, hits give low values 0.963 | S. cerevisiae deletion strains, locus YLR221C, strain rsa3, hits give low values 0.963 | S. cerevisiae deletion strains, locus YLR258W, strain gsy2, hits give low values 0.984 | S. cerevisiae deletion strains, locus YLR262C, strain YPT6, hits give low values 0.738 | S. cerevisiae deletion strains, locus YLR268W, strain sec22, hits give low values 0.983 | S. cerevisiae deletion strains, locus YLR320W, strain mms22, hits give low values 0.958 | S. cerevisiae deletion strains, locus YLR330W, strain CHS5, hits give low values 0.988 | S. cerevisiae deletion strains, locus YLR342W, strain FKS1 (second series), hits give low values 1.01 | S. cerevisiae deletion strains, locus YLR342W, strain FKS1, hits give low values 1.01 | S. cerevisiae deletion strains, locus YLR357W, strain rsc2, hits give low values 1 | S. cerevisiae deletion strains, locus YLR370C, strain arc18, hits give low values 0.989 | S. cerevisiae deletion strains, locus YLR371W, strain rom2, hits give low values 0.999 | S. cerevisiae deletion strains, locus YLR384C, strain iki3, hits give low values 0.991 | S. cerevisiae deletion strains, locus YLR418C, strain cdc73, hits give low values 0.921 | S. cerevisiae deletion strains, locus YML016C, strain PPZ1, hits give low values 1 | S. cerevisiae deletion strains, locus YML032C, strain rad52, hits give low values 0.997 | S. cerevisiae deletion strains, locus YML120C, strain ndi1, hits give low values 0.991 | S. cerevisiae deletion strains, locus YML124C, strain tub3, hits give low values 1 | S. cerevisiae deletion strains, locus YMR058W, strain fet3, hits give low values 0.969 | S. cerevisiae deletion strains, locus YMR078C, strain ctf18, hits give low values 1 | S. cerevisiae deletion strains, locus YMR125W, strain sto1, hits give low values 0.997 | S. cerevisiae deletion strains, locus YMR129W, hits give low values 0.996 | S. cerevisiae deletion strains, locus YMR205C, strain PFK2, hits give low values 0.984 | S. cerevisiae deletion strains, locus YMR223W, strain ubp8, hits give low values 1 | S. cerevisiae deletion strains, locus YMR231W, strain pep5, hits give low values 1 | S. cerevisiae deletion strains, locus YMR307W, strain GAS1, hits give low values 0.998 | S. cerevisiae deletion strains, locus YNL067W, strain RPL9B, hits give low values 0.976 | S. cerevisiae deletion strains, locus YNL071W, strain lat1, hits give low values 0.992 | S. cerevisiae deletion strains, locus YNL183C, strain NPR1, hits give low values 0.97 | S. cerevisiae deletion strains, locus YNL209W, strain ssb2, hits give low values 1.01 | S. cerevisiae deletion strains, locus YNL233W, strain BNI4, hits give low values 0.966 | S. cerevisiae deletion strains, locus YNL248C, strain rpa49, hits give low values 0.968 | S. cerevisiae deletion strains, locus YNL250W, strain rad50, hits give low values 1 | S. cerevisiae deletion strains, locus YNL271C, strain bni1, hits give low values 1.01 | S. cerevisiae deletion strains, locus YNL298W, strain CLA4, hits give low values 1.01 | S. cerevisiae deletion strains, locus YNL307C, strain MCK1, hits give low values 0.999 | S. cerevisiae deletion strains, locus YNL322C, strain KRE1 (second series), hits give low values 0.997 | S. cerevisiae deletion strains, locus YNR049C, strain mso1, hits give low values 0.995 | S. cerevisiae deletion strains, locus YNR052C, strain pop2, hits give low values 1.01 | S. cerevisiae deletion strains, locus YOL006C, strain TOP1, hits give low values 0.887 | S. cerevisiae deletion strains, locus YOL012C, strain htz1 1.47 | S. cerevisiae deletion strains, locus YOL147C, strain pex11, hits give low values 1 | S. cerevisiae deletion strains, locus YOR001W, strain rrp6, hits give low values 1.01 | S. cerevisiae deletion strains, locus YOR061W, strain CKA2, hits give low values 0.985 | S. cerevisiae deletion strains, locus YOR069W, strain VPS5, hits give low values 0.997 | S. cerevisiae deletion strains, locus YOR070C, strain gyp1, hits give low values 0.999 | S. cerevisiae deletion strains, locus YOR080W, strain dia2, hits give low values 0.995 | S. cerevisiae deletion strains, locus YOR083W, strain WHI5, hits give low values 0.982 | S. cerevisiae deletion strains, locus YOR106W, strain vam3, hits give low values 0.971 | S. cerevisiae deletion strains, locus YOR136W, strain idh2, hits give low values 1.01 | S. cerevisiae deletion strains, locus YOR144C, strain elg1, hits give low values 1 | S. cerevisiae deletion strains, locus YOR184W, strain ser1, hits give low values 0.999 | S. cerevisiae deletion strains, locus YOR231W, strain MKK1, hits give low values 1 | S. cerevisiae deletion strains, locus YOR265W, strain rbl2, hits give low values 0.997 | S. cerevisiae deletion strains, locus YOR270C, strain vph1, hits give low values 0.989 | S. cerevisiae deletion strains, locus YOR290C, strain snf2, hits give low values 0.989 | S. cerevisiae deletion strains, locus YOR316C, strain cot1, hits give low values 1.01 | S. cerevisiae deletion strains, locus YPL051W, strain arl3, hits give low values 0.961 | S. cerevisiae deletion strains, locus YPL078C, strain atp4, hits give low values 1 | S. cerevisiae deletion strains, locus YPL106C, strain sse1, hits give low values 1.08 | S. cerevisiae deletion strains, locus YPL240C, strain hsp82, hits give low values 1 | S. cerevisiae deletion strains, locus YPL241C, strain CIN2, hits give low values 0.994 | S. cerevisiae deletion strains, locus YPL256C, strain CLN2, hits give low values 1.02 | S. cerevisiae deletion strains, locus YPR119W, strain clb2, hits give low values 1.01 | S. cerevisiae deletion strains, locus YPR141C, strain kar3, hits give low values 1 | S. cerevisiae deletion strains, locus YPR163C, strain tif3, hits give low values 1.01 | S. cerevisiae deletion strains, locus YPR167C, strain met16, hits give low values 1.01 | S. cerevisiae deletion strains, strain wtn01, hits give low values 0.988 | S. cerevisiae strains, strain wild type, hits give low values 0.992
active: S. cerevisiae deletion strains, locus YKR001C, strain vps1, hits give low values 0.831 | S. cerevisiae deletion strains, locus YLR262C, strain YPT6 (second series), hits give low values 0.847
